Consider 40 compounds from PubChem BioAssay.

Activity calls are given as the source filed them. Cut-off read from the data, not from the text of the source: active = inhibition above about 31%; inactive = the rest.

One test is described as follows: reversal of MRP1-mediated doxorubicin resistance, pilot screen, H69AR cells, doxorubicin co-treatment (AID 601). Conditions: H69AR cells, CellTiter-Glo, 72 h; compound alone cytotoxicity; at 10 µM.
With `COCCOC(=O)C1=C(C)Nc2ncnn2C1c1ccc(F)cc1` (stereo not given), the viability was determined as 85.8%.
Same read-out and setting: with `CCC(=O)N[C@@H]1CC(C(C)(C)NC(=O)CC)CC=C1C` (stereo not given in full) the figure was 86.4%; with `O=C(CCCCCN1C(=O)CCC1=O)NCc1ccccc1`, 98.2%.
`O=C(Cn1ccc2ccccc2c1=O)NCCC(=O)NC1CCN(Cc2ccccc2)CC1`: the viability stood at 100%.
Same read-out and setting: for `Cc1ccc(C)c(N2CCN(C(=O)CCCn3c(=S)[nH]c4cc5c(cc4c3=O)OCO5)CC2)c1` the value was 94%; for `COC(=O)C1C(=O)c2c([nH]c(C(=O)OCCOC(C)C)c2C)CC1C` (stereo not given), 99.5%.
Still for that read-out and setting: for `CCOC(=O)c1c(C)[nH]c(C)c1C(=O)COc1ccc(NC(=O)c2ccco2)cc1` the value was 86.9%.
On the same count and under the same terms, with `CN1CCCN(C(=O)c2cc(=O)[nH]c3ccccc23)c2nc3ccccc3nc21` the figure was 79.9%.
For `O=C(Nc1cccnc1)c1ccc2c(c1)C(=O)N(Cc1cccnc1)C2=O`, the viability came out at 102%.
On the same count and under the same terms, with `CCCCn1c(SCC(=O)Nc2cc(C)on2)nnc1-c1cccnc1` the figure was 104%.
On the same count and under the same terms, for `Nc1nc(-c2ccccc2Br)cs1` the value was 91.5%; for `CCOc1ccc(NC(=O)CN(C)S(=O)(=O)c2cccs2)cc1`, 93.9%.
On the same count and under the same terms, with `Cc1sc(NC(=O)CSc2nc(N)n(CC(=O)c3ccccc3)n2)c(C#N)c1C` the figure was 90.4%.
Consider `CCOC(=O)C1=C(C)Nc2ncnn2C1c1cc(OC)ccc1OC` (stereo not given), for which the viability worked out at 81.8%.
As for `O=S(=O)(NCc1ccccc1)c1ccc2c(c1)OCCO2`, the viability worked out at 76.8%.
On the same count and under the same terms, with `CC1(C)Cc2c(sc3c2C2=NCCN2C=N3)CO1` the figure was 90.9%; with `Cc1ccccc1CN1CCN(CC(=O)NCc2ccccc2)C1=O`, 89.9%; with `Cc1nc2ccccc2cc1C(=O)NCc1ccco1`, 93.3%.
As for `O=C(NCc1cccnc1)C1c2ccccc2C(=O)N1Cc1ccco1` (stereo not given), the viability worked out at 92.9%.
Same read-out and setting: for `CC(C(=O)N1CCc2ccccc21)N1CCc2ccccc2C1` (stereo not given) the value was 91.6%.
The same measure, in the same setting: for `Cc1ccc2cc(C#N)c(NCCCNC(=O)C3CCCO3)nc2c1` (stereo not given) the value was 99%; for `Nn1c(SCC(=O)Nc2ccc3c(c2)OCO3)nnc1C1CC1`, 94.2%.
On the same count and under the same terms, for `COc1ccc(C2C(C(=O)c3sc(C)nc3C)=C(O)C(=O)N2CCN2CCOCC2)cc1` (stereo not given) the value was 102%; for `O=C(O)c1cccc(CN2C(=O)SC(Nc3ccccc3)C2=O)c1` (stereo not given), 103%; for `Nc1c(S(=O)(=O)c2cccs2)c2nc3ccccc3nc2n1CC1CCCO1` (stereo not given), 85.9%.
Regarding `O=C(Nc1ccc(OC(=O)c2ccco2)cc1)c1ccco1`, the viability worked out at 85.3%.
The same measure, in the same setting: for `COC(=O)Cn1cnc2c(nnn2-c2ccc(C)cc2)c1=O` the value was 94.7%.
`O=C(Nc1nc2c(s1)CCc1ccccc1-2)c1cccs1`: the viability was found to be 82.9%.
Same read-out and setting: for `Cc1cccc(OCCCc2c(C)n[nH]c2C)c1` the value was 98.7%; for `O=C(CN1CCC(NC(=O)c2ccc(F)cc2)CC1)NCc1ccccc1F`, 103%; for `CCCCc1ccc(NC(=O)c2c(C)noc2C)cc1`, 89.4%.
On the same count and under the same terms, with `CC1=Nn2c(nnc2-c2ccccn2)SC1` the figure was 99.5%.
Consider `O=c1oc2ccccc2n1CCn1c2ccccc2c2nc3ccccc3nc21`, for which the viability is 34.2%.
In the case of `COc1ccc(N2CCN(C(c3cccs3)c3nnnn3C3CCCC3)CC2)cc1` (stereo not given), the viability was 70%.
Same read-out and setting: for `CCc1ccc2c(CN(CC)Cc3nc4ccccc4c(=O)[nH]3)cc(=O)oc2c1` the value was 67.9%.
In the case of `COc1ccc(OC)c(N(CC(=O)N2CCN(c3cc(Cl)ccc3C)CC2)S(C)(=O)=O)c1`, the viability was 75.9%.
The same measure, in the same setting: with `COC(=O)c1ccc(COc2ncnc3c(Cl)cc(Cl)cc23)o1` the figure was 85.9%; with `O=C1CC(c2cccc(Cl)c2)Cc2nc(N3CCN(c4ccccc4)CC3)ncc21` (stereo not given), 91.3%; with `COc1ccccc1Oc1coc2c(CN3CCN(C)CC3)c(O)ccc2c1=O`, 99.5%.
Still for that read-out and setting: for `CCOC(=O)Nc1ccc2c(CN3C(=O)NC4(CCCC4)C3=O)cc(=O)oc2c1` the value was 88.3%.

The next test in a line: 384-well plate pilot, post-Golgi transport modulator project, inhibition of yeast transport mutant growth (AID 636). Conditions: absorbance 615 nm, about 18 h, stronger effect = higher value.
Consider `COCCOC(=O)C1=C(C)Nc2ncnn2C1c1ccc(F)cc1` (stereo not given), for which the inhibition was -3.6% (inactive).
Still for that read-out and setting: with `CCC(=O)N[C@@H]1CC(C(C)(C)NC(=O)CC)CC=C1C` (stereo not given in full) the figure was -5.33% (inactive); with `O=C(CCCCCN1C(=O)CCC1=O)NCc1ccccc1`, -7.97% (inactive).
Same read-out and setting: for `O=C(Cn1ccc2ccccc2c1=O)NCCC(=O)NC1CCN(Cc2ccccc2)CC1` the value was 3.29% (inactive); for `Cc1ccc(C)c(N2CCN(C(=O)CCCn3c(=S)[nH]c4cc5c(cc4c3=O)OCO5)CC2)c1`, -3.38% (inactive).
The same measure, in the same setting: with `COC(=O)C1C(=O)c2c([nH]c(C(=O)OCCOC(C)C)c2C)CC1C` (stereo not given) the figure was -2.11% (inactive); with `CCOC(=O)c1c(C)[nH]c(C)c1C(=O)COc1ccc(NC(=O)c2ccco2)cc1`, -1.43% (inactive).
Regarding `CN1CCCN(C(=O)c2cc(=O)[nH]c3ccccc23)c2nc3ccccc3nc21`, the inhibition was -4.93% (inactive).
Same read-out and setting: with `O=C(Nc1cccnc1)c1ccc2c(c1)C(=O)N(Cc1cccnc1)C2=O` the figure was -2.93% (inactive); with `CCCCn1c(SCC(=O)Nc2cc(C)on2)nnc1-c1cccnc1`, -0.67% (inactive); with `Nc1nc(-c2ccccc2Br)cs1`, -0.66% (inactive).
Same read-out and setting: for `CCOc1ccc(NC(=O)CN(C)S(=O)(=O)c2cccs2)cc1` the value was -3.2% (inactive); for `Cc1sc(NC(=O)CSc2nc(N)n(CC(=O)c3ccccc3)n2)c(C#N)c1C`, -3.65% (inactive).
On the same count and under the same terms, with `CCOC(=O)C1=C(C)Nc2ncnn2C1c1cc(OC)ccc1OC` (stereo not given) the figure was -6.22% (inactive); with `O=S(=O)(NCc1ccccc1)c1ccc2c(c1)OCCO2`, -3.9% (inactive).
Turning to `CC1(C)Cc2c(sc3c2C2=NCCN2C=N3)CO1`, the inhibition is -3.82% (inactive).
For the compound `Cc1ccccc1CN1CCN(CC(=O)NCc2ccccc2)C1=O`, the inhibition is -5.32% (inactive).
On the same count and under the same terms, for `Cc1nc2ccccc2cc1C(=O)NCc1ccco1` the value was -4.93% (inactive); for `O=C(NCc1cccnc1)C1c2ccccc2C(=O)N1Cc1ccco1` (stereo not given), -1.56% (inactive); for `CC(C(=O)N1CCc2ccccc21)N1CCc2ccccc2C1` (stereo not given), -0.53% (inactive).
On the same count and under the same terms, with `Cc1ccc2cc(C#N)c(NCCCNC(=O)C3CCCO3)nc2c1` (stereo not given) the figure was -6.71% (inactive); with `Nn1c(SCC(=O)Nc2ccc3c(c2)OCO3)nnc1C1CC1`, -5.41% (inactive).
On the same count and under the same terms, with `COc1ccc(C2C(C(=O)c3sc(C)nc3C)=C(O)C(=O)N2CCN2CCOCC2)cc1` (stereo not given) the figure was 0% (inactive); with `O=C(O)c1cccc(CN2C(=O)SC(Nc3ccccc3)C2=O)c1` (stereo not given), -4.8% (inactive); with `Nc1c(S(=O)(=O)c2cccs2)c2nc3ccccc3nc2n1CC1CCCO1` (stereo not given), -2.21% (inactive).
Take `O=C(Nc1ccc(OC(=O)c2ccco2)cc1)c1ccco1`: the inhibition is -5.73% (inactive).
Still for that read-out and setting: for `COC(=O)Cn1cnc2c(nnn2-c2ccc(C)cc2)c1=O` the value was -6.62% (inactive); for `O=C(Nc1nc2c(s1)CCc1ccccc1-2)c1cccs1`, -3.33% (inactive).
Still for that read-out and setting: with `Cc1cccc(OCCCc2c(C)n[nH]c2C)c1` the figure was 5.32% (inactive).
With `O=C(CN1CCC(NC(=O)c2ccc(F)cc2)CC1)NCc1ccccc1F`, the inhibition is -5.6% (inactive).
Same read-out and setting: with `CCCCc1ccc(NC(=O)c2c(C)noc2C)cc1` the figure was -3.68% (inactive); with `CC1=Nn2c(nnc2-c2ccccn2)SC1`, -4.4% (inactive).
Still for that read-out and setting: for `O=c1oc2ccccc2n1CCn1c2ccccc2c2nc3ccccc3nc21` the value was -1.05% (inactive).
Still for that read-out and setting: with `COc1ccc(N2CCN(C(c3cccs3)c3nnnn3C3CCCC3)CC2)cc1` (stereo not given) the figure was -3.25% (inactive).
Regarding `CCc1ccc2c(CN(CC)Cc3nc4ccccc4c(=O)[nH]3)cc(=O)oc2c1`, the inhibition is -1.32% (inactive).
Same read-out and setting: with `COc1ccc(OC)c(N(CC(=O)N2CCN(c3cc(Cl)ccc3C)CC2)S(C)(=O)=O)c1` the figure was -5.53% (inactive); with `COC(=O)c1ccc(COc2ncnc3c(Cl)cc(Cl)cc23)o1`, -8.16% (inactive); with `O=C1CC(c2cccc(Cl)c2)Cc2nc(N3CCN(c4ccccc4)CC3)ncc21` (stereo not given), 1.3% (inactive).
Same read-out and setting: for `COc1ccccc1Oc1coc2c(CN3CCN(C)CC3)c(O)ccc2c1=O` the value was -1.82% (inactive).
Still for that read-out and setting: with `CCOC(=O)Nc1ccc2c(CN3C(=O)NC4(CCCC4)C3=O)cc(=O)oc2c1` the figure was -6.58% (inactive).
